Results filed as inconclusive are left out. Activity calls are given as the source filed them. Rule for the calls: active = hit-call score of the fitted dose curve at least 0.9, where 1 is the maximum; inconclusive = response in the unintended direction; inactive = score below 0.9.
Legend:
[1] = target: human Thromboxane A2 Receptor (TXA2), TBXA2R (gene 6915) (UniProt P21731); experiment: NVS_GPCR_hTXA2: NovaScreen (NVS) G Protein-Coupled Receptor Assay for human Thromboxane A2 Receptor (TXA2) (AID 2283282);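 note: actives reduce bound radioligand signal relative to DMSO baseline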
How it was run: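 Screening ran at 25 uM in duplicate, with concentration series for confirmed actives. Each test measures radioligand binding to human platelet protein after 1 h, cell-free, using filter-based scintillation detection of signal loss relative to DMSO.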

[2] = target: mouse Cholecystokinin, CCK1 Receptor (CCKA), Cckar (gene 12425) (UniProt O08786); experiment: NVS_GPCR_mCCKAPeripheral: NovaScreen (NVS) G Protein-Coupled Receptor Assay for mouse Cholecystokinin, CCK1 Receptor (CCKA) (AID 2283285)
How it was run: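 Chemicals were first screened in duplicate at 25 uM, with those meeting threshold (e.g., 30% inhibition) retested in singleton concentration series to 50 uM maximum. Binding of radioligand to mouse pancreatic membranes was read after 2 h by filtration and scintillation counting.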

[3] = target: human Purinergic Receptor P2Y, P2RY1 (gene 5028) (UniProt P47900); experiment: NVS_GPCR_hPY2: NovaScreen (NVS) G Protein-Coupled Receptor Assay for human Purinergic Receptor P2Y (AID 2283281)
How it was run: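 Filtration scintillation readout of radioligand displacement on U937 extract, measured 1 h post-dosing. Single 25 uM duplicate screen, then singleton concentration series to 50 uM for chemicals passing threshold; DMSO as baseline.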

[4] = target: human Neurokinin, NK2 Receptor, TACR2 (gene 6865) (UniProt P21452); experiment: NVS_GPCR_hNK2: NovaScreen (NVS) G Protein-Coupled Receptor Assay for human Neurokinin, NK2 Receptor (AID 2283278);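 note: actives reduce bound radioligand signal relative to DMSO baseline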
How it was run: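 Test chemicals displace a radioligand from receptor prepared from CHO cells in a cell-free format, read after 4 hours by scintillation counting on filters. Screening starts at 25 uM in duplicate, and active chemicals then go to concentration series.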

[5] = target: human Vasopressin 1A Receptor (V1A), AVPR1A (gene 552) (UniProt P37288); experiment: NVS_GPCR_hV1A: NovaScreen (NVS) G Protein-Coupled Receptor Assay for human Vasopressin 1A Receptor (V1A) (AID 2283284)
How it was run: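 Single-concentration duplicate screen at 25 uM, with concentration-response follow-up (top 50 uM) for actives. The assay measured displacement of a radioligand from human platelet-derived receptor after 1.5 h, detected by filtration and scintillation counting.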

[6] = target: Neuropeptide Y receptor type 2 (Homo sapiens) (UniProt P49146); experiment: NVS_GPCR_hNPY2: NovaScreen (NVS) G Protein-Coupled Receptor Assay for human Neuropeptide Receptor Y2 (NPY2) (AID 2283277)
How it was run: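 Chemicals were first tested in duplicate at 25 uM, then actives in singleton concentration series to 50 uM. Tracer binding to SK-N-MC-derived protein measured cell-free after 1 h via filter scintillation; signal loss relative to DMSO.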

[7] = target: human Endothelin Receptor Type B (ETB), EDNRB (gene 1910) (UniProt P24530); experiment: NVS_GPCR_hETB: NovaScreen (NVS) G Protein-Coupled Receptor Assay for human Endothelin Receptor Type B (ETB) (AID 2283267)
How it was run: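 Filter-based scintillation readout of radioligand displacement, 4 h, using membranes from human astrocytoma cells. Actives from a 25 uM duplicate screen were retested in concentration-response (top 50 uM) relative to DMSO baseline.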

[8] = target: D(1A) dopamine receptor (Homo sapiens) (UniProt P21728); experiment: NVS_GPCR_hDRD1: NovaScreen (NVS) G Protein-Coupled Receptor Assay for human Dopamine Receptor D1 (DRD1) (AID 2283269)
How it was run: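 Extracted HEK293 DRD1 is incubated 1 h with compound and a tritiated or iodinated radioligand, then filtered and counted. Screening runs 25 uM in duplicate with on-plate positive and negative controls.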

[9] = target: Muscarinic acetylcholine receptor M1 (Homo sapiens) (UniProt P11229); experiment: NVS_GPCR_hM1: NovaScreen (NVS) G Protein-Coupled Receptor Assay for human Muscarinic, M1 Receptor (AID 2283270)
How it was run: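 Actives from a duplicate 25 uM single-point screen were retested in concentration series. Binding measured as displacement of a radioligand from CHO-derived receptor preparation, 1 h incubation, filtration and scintillation counting, analysed as signal loss against DMSO.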

[10] = target: Muscarinic acetylcholine receptor M2 (Homo sapiens) (UniProt P08172); experiment: NVS_GPCR_hM2: NovaScreen (NVS) G Protein-Coupled Receptor Assay for human Muscarinic, M2 Receptor (AID 2283273)
How it was run: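 Filter-based radiodetection read bound radioligand 1 h after dosing CHO-derived membrane protein. Single-concentration duplicates (25 uM) first, then concentration-response for actives; signal loss versus DMSO scored.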

[11] = target: human Muscarinic, M4 Receptor, CHRM4 (gene 1132) (UniProt P08173); experiment: NVS_GPCR_hM4: NovaScreen (NVS) G Protein-Coupled Receptor Assay for human Muscarinic, M4 Receptor (AID 2283274)
How it was run: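 Filter-based scintillation counting of radioligand bound to CHO-expressed human M4 preparations after 1 h; loss of signal fitted versus DMSO. Initial duplicate testing at 25 uM, concentration-response follow-up for actives.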

[12] = target: Muscarinic acetylcholine receptor M5 (Homo sapiens) (UniProt P08912); experiment: NVS_GPCR_hM5: NovaScreen (NVS) G Protein-Coupled Receptor Assay for human Muscarinic, M5 Receptor (AID 2283275)
How it was run: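 Chemicals passing a primary duplicate screen at 25 uM were run as singleton concentration series, maximum 50 uM. Displacement of a specific radioligand from CHO-extracted receptor was read by filter scintillation after 1 h, relative to DMSO.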

[13] = target: human Opioid Receptor Delta 1 (Opiate D1), OPRD1 (gene 4985) (UniProt P41143); experiment: NVS_GPCR_hOpiate_D1: NovaScreen (NVS) G Protein-Coupled Receptor Assay for human Opioid Receptor Delta 1 (Opiate D1) (AID 2283280)
How it was run: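 Membrane preparations from CHO cells bearing the human receptor were incubated 1 h with test chemical, and bound radioligand was counted after filtration. Actives from 25 uM duplicate screening were retested in concentration-response.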

[14] = target: human Orphanin, Opioid Related Nociceptin Receptor 1 (ORL1), OPRL1 (gene 4987) (UniProt P41146); experiment: NVS_GPCR_hORL1: NovaScreen (NVS) G Protein-Coupled Receptor Assay for human Orphanin, Opioid Related Nociceptin Receptor 1 (ORL1) (AID 2283283)
How it was run: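 Cell-free binding using HEK293-derived receptor protein: radioligand displacement measured by filter scintillation 1 hour after dosing. Primary testing at 25 uM in duplicate, followed by singleton concentration series up to 50 uM; DMSO served as negative control.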

[15] = target: human Histamine 1 Receptor (H1), HRH1 (gene 3269) (UniProt P35367); experiment: NVS_GPCR_hH1: NovaScreen (NVS) G Protein-Coupled Receptor Assay for human Histamine 1 Receptor (H1) (AID 2283268)
How it was run: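 Filter-based scintillation detection of radioligand binding to human H1, 1 h incubation; chemicals screened in duplicate at 25 uM, then concentration-response; signal loss relative to DMSO taken as activity.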

[16] = target: Muscarinic acetylcholine receptor M3 (Homo sapiens) (UniProt P20309); experiment: NVS_GPCR_hM3: NovaScreen (NVS) G Protein-Coupled Receptor Assay for human Muscarinic, M3 Receptor (AID 2283272)
How it was run: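 Radioligand displacement binding on human M3 receptor in CHO-derived membranes, 1 h incubation, filter-based scintillation counting. Primary screen in duplicate at 25 uM; actives followed up in concentration series; loss of signal versus DMSO.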

[17] = target: human Neuropeptide Receptor Y1 (NPY1), NPY1R (gene 4886) (UniProt P25929); experiment: NVS_GPCR_hNPY1: NovaScreen (NVS) G Protein-Coupled Receptor Assay for human Neuropeptide Receptor Y1 (NPY1) (AID 2283276)
How it was run: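 Displacement of specific radioligand from NPY1 receptor of SK-N-MC origin, read by filtration and scintillation after 1 h. Compounds first tested at 25 uM in duplicate, then actives in concentration series; signal loss relative to DMSO.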

[18] = target: human Neurotensin Receptor (NTS), NTSR1 (gene 4923) (UniProt P30989); experiment: NVS_GPCR_hNTS: NovaScreen (NVS) G Protein-Coupled Receptor Assay for human Neurotensin Receptor (NTS) (AID 2283279)
How it was run: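 Compounds competed with a radiolabelled ligand for binding to CHO-derived human neurotensin receptor; bound signal counted after filtration, 1 h. Screened first at a single concentration of 25 uM in duplicate, then concentration series to 50 uM maximum for actives.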

Chain of human Muscarinic, M4 Receptor, CHRM4 (gene 1132) (P08173 whole entry, looked up): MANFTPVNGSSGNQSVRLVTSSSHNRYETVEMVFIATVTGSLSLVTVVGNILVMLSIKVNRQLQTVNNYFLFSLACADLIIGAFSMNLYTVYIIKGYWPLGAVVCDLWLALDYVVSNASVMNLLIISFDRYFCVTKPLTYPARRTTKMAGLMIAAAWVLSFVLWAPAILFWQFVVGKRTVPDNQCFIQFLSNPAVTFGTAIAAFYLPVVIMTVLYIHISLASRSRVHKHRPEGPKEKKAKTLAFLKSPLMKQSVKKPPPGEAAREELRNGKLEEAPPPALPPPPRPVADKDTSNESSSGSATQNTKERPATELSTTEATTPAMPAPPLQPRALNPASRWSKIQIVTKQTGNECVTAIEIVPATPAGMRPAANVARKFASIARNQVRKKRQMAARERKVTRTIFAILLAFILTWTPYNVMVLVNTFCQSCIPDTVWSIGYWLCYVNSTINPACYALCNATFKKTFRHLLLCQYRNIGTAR
Chain of Muscarinic acetylcholine receptor M2 (Homo sapiens) (P08172 whole entry, looked up): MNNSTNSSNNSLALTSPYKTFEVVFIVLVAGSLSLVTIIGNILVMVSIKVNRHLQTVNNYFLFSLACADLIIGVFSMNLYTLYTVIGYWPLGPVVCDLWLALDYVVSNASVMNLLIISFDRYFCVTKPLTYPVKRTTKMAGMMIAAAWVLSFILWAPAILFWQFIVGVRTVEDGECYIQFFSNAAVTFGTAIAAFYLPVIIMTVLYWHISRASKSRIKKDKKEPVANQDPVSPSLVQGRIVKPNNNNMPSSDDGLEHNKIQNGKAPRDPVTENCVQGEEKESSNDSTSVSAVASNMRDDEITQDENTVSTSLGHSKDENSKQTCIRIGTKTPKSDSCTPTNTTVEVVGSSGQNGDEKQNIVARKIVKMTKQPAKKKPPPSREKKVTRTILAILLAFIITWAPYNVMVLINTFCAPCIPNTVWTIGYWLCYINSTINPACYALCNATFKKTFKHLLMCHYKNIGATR
Chain of human Opioid Receptor Delta 1 (Opiate D1), OPRD1 (gene 4985) (P41143 whole entry, looked up): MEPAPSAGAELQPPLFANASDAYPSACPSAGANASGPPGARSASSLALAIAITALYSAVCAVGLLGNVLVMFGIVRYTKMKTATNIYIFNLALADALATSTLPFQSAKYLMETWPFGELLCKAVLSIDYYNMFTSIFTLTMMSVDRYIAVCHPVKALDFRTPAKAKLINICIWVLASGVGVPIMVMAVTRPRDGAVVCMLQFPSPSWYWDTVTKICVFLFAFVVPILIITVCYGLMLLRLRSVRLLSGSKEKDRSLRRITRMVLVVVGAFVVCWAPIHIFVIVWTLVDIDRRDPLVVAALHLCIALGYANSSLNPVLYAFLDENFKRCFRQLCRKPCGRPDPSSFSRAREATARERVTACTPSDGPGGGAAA
Chain of human Purinergic Receptor P2Y, P2RY1 (gene 5028) (P47900 whole entry, looked up): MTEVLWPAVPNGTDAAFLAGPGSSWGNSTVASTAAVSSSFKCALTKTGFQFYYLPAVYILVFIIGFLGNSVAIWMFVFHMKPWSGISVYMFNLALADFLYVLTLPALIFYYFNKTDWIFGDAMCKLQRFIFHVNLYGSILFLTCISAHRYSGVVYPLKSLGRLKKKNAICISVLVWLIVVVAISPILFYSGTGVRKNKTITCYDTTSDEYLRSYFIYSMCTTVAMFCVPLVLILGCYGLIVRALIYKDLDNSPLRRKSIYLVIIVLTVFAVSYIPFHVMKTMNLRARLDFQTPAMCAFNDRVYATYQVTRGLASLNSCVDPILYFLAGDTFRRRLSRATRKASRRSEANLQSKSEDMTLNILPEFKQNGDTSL
Chain of human Thromboxane A2 Receptor (TXA2), TBXA2R (gene 6915) (P21731 whole entry, looked up): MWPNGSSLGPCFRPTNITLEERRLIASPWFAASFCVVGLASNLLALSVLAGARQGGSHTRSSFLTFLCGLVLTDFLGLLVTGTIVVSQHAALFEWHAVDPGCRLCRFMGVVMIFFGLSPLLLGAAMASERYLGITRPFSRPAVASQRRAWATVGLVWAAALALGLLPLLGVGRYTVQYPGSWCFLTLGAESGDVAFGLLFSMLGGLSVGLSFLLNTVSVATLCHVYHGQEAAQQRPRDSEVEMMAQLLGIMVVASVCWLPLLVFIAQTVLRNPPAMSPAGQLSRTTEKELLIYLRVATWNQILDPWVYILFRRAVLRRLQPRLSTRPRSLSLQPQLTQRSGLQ
Chain of D(1A) dopamine receptor (Homo sapiens) (P21728 whole entry, looked up): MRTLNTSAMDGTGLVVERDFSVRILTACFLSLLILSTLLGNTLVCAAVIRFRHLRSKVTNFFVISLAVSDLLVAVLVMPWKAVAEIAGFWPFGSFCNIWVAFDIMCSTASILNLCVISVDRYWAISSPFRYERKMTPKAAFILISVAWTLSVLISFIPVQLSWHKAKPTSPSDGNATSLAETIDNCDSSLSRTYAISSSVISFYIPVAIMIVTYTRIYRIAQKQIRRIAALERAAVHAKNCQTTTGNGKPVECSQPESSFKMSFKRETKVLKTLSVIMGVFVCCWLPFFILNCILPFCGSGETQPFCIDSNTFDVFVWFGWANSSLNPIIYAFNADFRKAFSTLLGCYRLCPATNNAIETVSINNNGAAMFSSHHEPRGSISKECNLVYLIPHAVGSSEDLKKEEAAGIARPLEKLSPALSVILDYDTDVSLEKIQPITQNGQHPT
Chain of mouse Cholecystokinin, CCK1 Receptor (CCKA), Cckar (gene 12425) (O08786 whole entry, looked up): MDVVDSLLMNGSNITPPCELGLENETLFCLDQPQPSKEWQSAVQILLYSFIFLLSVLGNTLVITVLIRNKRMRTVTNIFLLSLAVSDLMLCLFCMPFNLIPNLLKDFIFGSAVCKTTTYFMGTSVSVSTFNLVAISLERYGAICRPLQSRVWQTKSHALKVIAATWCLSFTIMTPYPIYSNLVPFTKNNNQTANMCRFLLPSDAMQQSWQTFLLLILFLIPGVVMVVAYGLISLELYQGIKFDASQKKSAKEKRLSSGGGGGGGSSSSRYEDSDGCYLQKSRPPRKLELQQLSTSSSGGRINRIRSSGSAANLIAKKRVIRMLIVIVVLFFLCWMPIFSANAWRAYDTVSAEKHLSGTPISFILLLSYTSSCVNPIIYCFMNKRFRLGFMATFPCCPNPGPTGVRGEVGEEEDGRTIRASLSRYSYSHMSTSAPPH
Chain of Muscarinic acetylcholine receptor M1 (Homo sapiens) (P11229 whole entry, looked up): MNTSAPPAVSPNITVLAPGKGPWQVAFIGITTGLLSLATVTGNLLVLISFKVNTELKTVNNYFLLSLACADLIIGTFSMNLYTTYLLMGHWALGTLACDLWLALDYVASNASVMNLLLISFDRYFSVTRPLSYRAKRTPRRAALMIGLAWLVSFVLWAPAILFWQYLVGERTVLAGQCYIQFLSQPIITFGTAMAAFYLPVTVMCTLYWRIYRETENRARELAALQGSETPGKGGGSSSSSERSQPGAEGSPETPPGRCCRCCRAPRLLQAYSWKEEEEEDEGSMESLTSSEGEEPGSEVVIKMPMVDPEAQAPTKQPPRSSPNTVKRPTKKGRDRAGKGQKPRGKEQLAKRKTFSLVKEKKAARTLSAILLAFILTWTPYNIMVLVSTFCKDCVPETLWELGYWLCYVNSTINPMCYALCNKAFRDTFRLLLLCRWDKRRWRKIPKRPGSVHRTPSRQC
Chain of human Neurokinin, NK2 Receptor, TACR2 (gene 6865) (P21452 whole entry, looked up): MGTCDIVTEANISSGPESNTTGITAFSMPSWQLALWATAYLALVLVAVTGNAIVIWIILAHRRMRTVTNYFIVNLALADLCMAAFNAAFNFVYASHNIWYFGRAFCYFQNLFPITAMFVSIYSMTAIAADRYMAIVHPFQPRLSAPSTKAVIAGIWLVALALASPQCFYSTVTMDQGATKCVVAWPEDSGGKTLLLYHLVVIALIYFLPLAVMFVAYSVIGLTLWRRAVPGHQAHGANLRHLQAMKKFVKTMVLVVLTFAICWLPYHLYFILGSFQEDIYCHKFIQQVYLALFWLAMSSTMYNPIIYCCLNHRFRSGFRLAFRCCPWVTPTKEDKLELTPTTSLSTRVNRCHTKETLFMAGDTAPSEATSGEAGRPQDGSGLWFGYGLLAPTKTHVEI
Chain of Muscarinic acetylcholine receptor M5 (Homo sapiens) (P08912 whole entry, looked up): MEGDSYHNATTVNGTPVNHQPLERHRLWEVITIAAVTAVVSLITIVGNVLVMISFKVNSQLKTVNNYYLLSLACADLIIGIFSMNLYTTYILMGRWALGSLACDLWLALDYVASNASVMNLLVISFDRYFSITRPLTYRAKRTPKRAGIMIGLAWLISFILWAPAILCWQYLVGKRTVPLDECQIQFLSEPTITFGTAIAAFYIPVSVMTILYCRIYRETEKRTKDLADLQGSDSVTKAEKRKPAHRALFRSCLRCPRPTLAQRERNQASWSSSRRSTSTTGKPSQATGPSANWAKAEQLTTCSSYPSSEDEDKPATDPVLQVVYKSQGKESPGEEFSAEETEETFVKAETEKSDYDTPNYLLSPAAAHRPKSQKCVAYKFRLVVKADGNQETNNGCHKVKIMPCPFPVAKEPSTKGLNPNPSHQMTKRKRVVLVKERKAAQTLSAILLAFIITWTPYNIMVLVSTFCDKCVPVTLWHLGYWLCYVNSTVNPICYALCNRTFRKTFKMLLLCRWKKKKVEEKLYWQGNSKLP
Chain of Neuropeptide Y receptor type 2 (Homo sapiens) (P49146 whole entry, looked up): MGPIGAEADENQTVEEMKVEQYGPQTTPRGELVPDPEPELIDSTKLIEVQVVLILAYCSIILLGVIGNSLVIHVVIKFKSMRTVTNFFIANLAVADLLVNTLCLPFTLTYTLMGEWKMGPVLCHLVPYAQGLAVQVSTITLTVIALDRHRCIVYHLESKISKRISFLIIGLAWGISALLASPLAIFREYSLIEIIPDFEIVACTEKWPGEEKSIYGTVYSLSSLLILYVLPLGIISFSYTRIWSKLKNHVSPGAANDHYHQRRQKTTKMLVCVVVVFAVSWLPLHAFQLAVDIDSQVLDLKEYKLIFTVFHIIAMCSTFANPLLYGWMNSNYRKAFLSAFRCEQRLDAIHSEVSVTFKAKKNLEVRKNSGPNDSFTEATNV

Compound: CCOC(=O)C(O)(c1ccc(Cl)cc1)c1ccc(Cl)cc1
- outcome [1]: inactive
- AC50 [2]: 11.7 µM (active)

Compound: CC(C)(O)C(=O)Nc1ccc([N+](=O)[O-])c(C(F)(F)F)c1
- outcome [3]: inactive

Compound: Oc1c(Cl)c(Cl)c(Cl)c(Cl)c1Cl
- outcome [4]: inactive
- outcome [3]: inactive
- outcome [5]: inactive

Compound: O=S(=O)(O)C(F)(F)C(F)(F)C(F)(F)C(F)(F)C(F)(F)C(F)(F)F
- outcome [6]: inactive
- AC50 [1]: 14.5 µM (active)

Compound: Oc1ccc(C(c2ccc(O)cc2)(C(F)(F)F)C(F)(F)F)cc1
- outcome [7]: inactive
- AC50 [8]: 2.86 µM (active)
- AC50 [9]: 37 µM (active)
- outcome [10]: inactive
- AC50 [11]: 32.5 µM (active)
- AC50 [12]: 18.4 µM (active)
- AC50 [13]: 11.4 µM (active)
- AC50 [14]: 25 µM (active)

Compound: CCOP(=S)(OCC)SCSC(C)(C)C
- outcome [3]: inactive

Compound: CCC(=O)O[C@H]1CC[C@H]2[C@@H]3CCC4=CC(=O)CC[C@]4(C)[C@H]3CC[C@]12C
- outcome [10]: inactive
- AC50 [11]: 2.04 µM (active)

Compound: C[C@]12CCC(=O)C=C1CC[C@@H]1[C@@H]2CC[C@@]2(C)[C@H]1CC[C@]2(C)O
- outcome [13]: inactive

Compound: O=C(N[C@H]1CN2CCC1CC2)c1cc2ccoc2cn1
- AC50 [10]: 25 µM (active)

Compound: O=C(NC(=O)c1c(F)cccc1F)Nc1cc(Cl)c(OC(F)(F)C(F)F)c(Cl)c1
- outcome [1]: inactive

Compound: Cc1cc(-c2ccc(N)c(C)c2)ccc1N
- outcome [15]: inactive

Compound: CCCCCCCCCC[N+](C)(C)CCCCCCCCCC
- AC50 [7]: 16.4 µM (active)
- AC50 [15]: 6.19 µM (active)
- AC50 [8]: 2.6 µM (active)
- AC50 [9]: 7.03 µM (active)
- AC50 [16]: 3.37 µM (active)
- AC50 [10]: 6.18 µM (active)
- AC50 [11]: 3.56 µM (active)
- AC50 [12]: 2.39 µM (active)
- AC50 [17]: 7.12 µM (active)
- AC50 [6]: 11.6 µM (active)
- AC50 [4]: 2.98 µM (active)
- AC50 [18]: 4.36 µM (active)
- AC50 [13]: 4.31 µM (active)
- AC50 [1]: 14.3 µM (active)
- AC50 [14]: 7.48 µM (active)
- AC50 [2]: 6.6 µM (active)
